Bioassay records from PubChem BioAssay.
This is a sample that favours compounds with a hit; in the whole collection about 6.3% have one here.
HepG2 tox-1: HepG2 cytotoxicity, counter-screen for TGF-b inhibitors | HepG2 CAGA-GFP viability, ATP luminescence, 18 h | Potency, µM (titrated, usually from 46.1 µM), usual class: cytotoxic | 0.76% of 410,000 active
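CellTiter-Glo luminescence gave cytotoxicity after 18 hours at 37 degrees C. The cells were HepG2 CAGA-GFP in 1% FBS DMEM, stimulated with 500 pg/mL TGF-beta after compound addition. %Activity was normalised to no-cell wells (complete cell-killing) and DMSO (no toxicity), and curves were fitted and classified.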
TGFb inhibitor: inhibitors of TGF-b signaling; AID 588855; Potency, µM (highest dose often 46.1 µM), hits mostly inhibitors; HepG2 CAGA-GFP TGF-b/SMAD3 reporter, GFP fluorescence, 18 h; TGF-beta stimulated, 500 pg/mL final; 1.2% of 410,000 active; note: nearly all actives have a fitted effect of over 65% in size
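HEPG2 CAGA-GFP reporter cells (1000/well, DMEM with 1% FBS) received compounds, then recombinant TGF-beta at 500 pg/mL final for 18 hours at 37 degrees C. Per-cell GFP summed per well was normalised to unstimulated and stimulated DMSO controls before curve fitting.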
ATXN2 expr inh: reduces ATXN2 reporter expression in HEK-293 cells; HEK-293 ATXN2-luciferase reporter, luminescence, 24 h; Potency, µM (titrated, usually from 57 µM), most hits filed as inhibitors; 0.72% of 360,000 active; note: nearly all actives have a fitted effect of over 55% in size
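ATXN2-luciferase reporter cells (luciferase flanked by upstream and downstream ATXN2 gene portions) were treated 24 h at 37 °C with compounds at up to 57 uM. SteadyGlo luminescence gave expression; GF-AFC fluorescence gave viability.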
RORgamma inh: ROR gamma (mouse) transcription inhibition | AID 2551 | Potency, µM (doses to about 53.6 µM), usual class: inhibitors | Drosophila S2 Gal4-RORgamma UAS-luciferase reporter, 20 h | P51450 | 5.4% of 310,000 active; note: nearly all actives have a fitted effect of over 60% in size
Target sequence (P51450 whole entry, looked up, the tested form may be a part): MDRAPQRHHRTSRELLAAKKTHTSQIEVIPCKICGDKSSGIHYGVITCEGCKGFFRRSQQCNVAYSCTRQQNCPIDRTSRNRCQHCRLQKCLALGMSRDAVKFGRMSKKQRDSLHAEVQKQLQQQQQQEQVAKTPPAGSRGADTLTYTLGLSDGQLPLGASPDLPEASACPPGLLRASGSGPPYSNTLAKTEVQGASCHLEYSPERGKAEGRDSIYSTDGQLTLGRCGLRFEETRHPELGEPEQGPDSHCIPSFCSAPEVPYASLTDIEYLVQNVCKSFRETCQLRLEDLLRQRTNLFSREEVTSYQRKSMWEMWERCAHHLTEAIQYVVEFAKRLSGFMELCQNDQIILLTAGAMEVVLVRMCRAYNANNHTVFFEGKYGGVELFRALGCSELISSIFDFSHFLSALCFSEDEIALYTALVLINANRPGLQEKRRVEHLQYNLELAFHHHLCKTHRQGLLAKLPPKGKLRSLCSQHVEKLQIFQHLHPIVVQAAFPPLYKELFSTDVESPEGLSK
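In this cell-based reporter format, copper sulfate (700 uM final) drives Gal4–ROR gamma fusion expression from a metallothionein promoter in Drosophila Schneider cells; compounds preincubated 1 hr, reporter read after 20 hr at ambient temperature.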
Gal4-VP16 FLuc: Gal4-VP16 reporter inhibition counter-screen; Drosophila S2 Gal4-VP16 UAS-luciferase, luminescence, 20 h; Potency, µM (doses to about 53.6 µM), most hits filed as inhibitors; 3.5% of 310,000 active;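 note: Gal4-VP16 expression switched on by copper sulfate through the metallothionein promoter; nearly all actives have a fitted effect of over 50% in size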
S2 tox: cell viability loss in ATXN counter-screen. S2 cells (HEK-293 line with an ATXN2-luciferase reporter) viability, CellTiter-Fluor protease fluorescence, 24 h. Potency, µM (series often up to 56.7 µM), usual class: cytotoxic. 0.49% of 400,000 active. AID 651635; note: nearly all actives have a fitted effect of over 40% in size
TGFb confirm: confirmation of TGF-b signaling inhibitors in HepG2 reporter cells; 63% of 1,600 active; AID 720534; shares compounds with TGFb inhibitor; Potency, µM (titrated, usually from 46.1 µM), actives largely listed as inhibitors; HepG2 CAGA-GFP TGF-b reporter, GFP fluorescence, 18 h; cells stimulated with TGF-beta, 500 pg/mL; note: nearly all actives have a fitted effect of over 65% in size
HepG2 tox-2: toxic to HepG2 cells in TGF-b counterscreen. AID 720535. shares compounds with TGFb inhibitor. HepG2 CAGA-GFP viability, ATP luminescence, 18 h; cells stimulated with TGF-beta, 500 pg/mL. Potency, µM (doses to about 46.1 µM), usual class: inhibitors. 27% of 1,600 active; note: nearly all actives have a fitted effect of over 70% in size
TGFb CCL64 inh: orthogonal confirmation of TGF-b inhibitors in CCL64 cells | shares compounds with TGFb inhibitor | 41% of 1,600 active | Potency, µM (series often up to 46.1 µM), hits mostly inhibitors | CCL64 CAGA-GFP reporter, TGF-b stimulated, GFP fluorescence, 18 h; note: nearly all actives have a fitted effect of over 65% in size
TGFb COP inh: validation of TGF-b inhibitors in HepG2 COP promoter reporter | shares compounds with TGFb inhibitor | HepG2 COP-GFP TGF-b reporter, GFP fluorescence, 18 h; cells stimulated by added recombinant TGF-beta | Potency, µM (titrated, usually from 46.1 µM), hits mostly inhibitors | 3% of 1,600 active | AID 720537; note: nearly all actives have a fitted effect of over 70% in size
A number is an active result; i = inactive; ? = inconclusive; nt = no result shown. Calls come from the whole dose curve; as a rule, active = well fitted curve in the direction sought with a large enough effect; inconclusive = small, poorly fitted or top-dose-only effect, or another doubt; inactive = no such curve, though single readings can be large; an effect the other way counts as inactive or inconclusive.

SMILES	HepG2 tox-1	TGFb inhibitor	ATXN2 expr inh	RORgamma inh	Gal4-VP16 FLuc	S2 tox	TGFb confirm	HepG2 tox-2	TGFb CCL64 inh	TGFb COP inh
COC(=O)c1ccc(NC(=O)Nc2cccc(F)c2)cc1	i	i	i	?	?	i	nt	nt	nt	nt
CN(C)C(=O)c1cccc(-c2cnc3c(NC=O)cc(-c4ccccc4Cl)cn23)c1	i	13µM	i	nt	nt	11µM	16µM	i	?	i
S=C(NNC(=S)Nc1ccccc1)Nc1ccccc1	i	i	i	i	?	i	nt	nt	nt	nt
CN1CCC[C@H]1CCNc1ccc2c(=O)c3ccccc3n(C)c2c1	i	16µM	?	nt	nt	nt	?	?	21µM	i
CC1CCCN(S(=O)(=O)c2ccc(S(=O)(=O)NC(C)c3cccs3)cc2)C1 (configuration not stated)	i	?	i	i	i	i	?	i	i	i
Cc1cc(NC(=O)c2ccc(-c3ccc(Br)cc3)o2)cc(-c2nc3ncccc3o2)c1O	i	?	i	nt	nt	i	nt	nt	nt	nt
Oc1ccc(C[C@H]2CNC(=S)N2C[C@H]2CCCN2C[C@H](Cc2ccccc2)N2C[C@H](Cc3ccc(O)cc3)N(CC3CCCCCC3)C2=S)cc1	i	7.08µM	i	nt	nt	20µM	23.1µM	?	13µM	i
Cc1ccc(S(=O)(=O)Nc2ccccc2C(=O)Nc2nc(-c3ccc(F)cc3)cs2)cc1	i	5.62µM	?	i	i	?	5.17µM	5.8µM	5.17µM	i
CC(C)(C)NS(=O)(=O)c1cccc(S(=O)(=O)c2cccc(S(=O)(=O)NC(C)(C)C)c2)c1	i	12.6µM	i	?	i	i	14.6µM	?	i	i
O=S(=O)(Nc1ccc(NS(=O)(=O)c2ccccc2)cc1)c1ccccc1	i	i	nt	nt	nt	i	nt	nt	nt	nt
CCOc1ccc(CCN2C(=S)N([C@@H](Cc3ccc(O)cc3)CN3CCC[C@@H]3CN3C(=S)NC[C@@H]3CC(C)C)C[C@@H]2Cc2ccccc2)cc1	i	?	i	nt	nt	?	?	i	?	i
COc1cc(OC)c(OC)cc1C=Cc1ccc2ccccc2n1	i	i	nt	nt	nt	nt	nt	nt	nt	nt
Cc1ccc(NCCC(=O)c2cccc([N+](=O)[O-])c2)cc1	i	10µM	i	?	i	i	23µM	?	?	i
Cc1c(/C=N\NC(=O)C2COc3ccccc3O2)c2ccccc2n1C (configuration not stated)	i	8.91µM	i	i	i	?	5.8µM	i	6.51µM	i
CCc1sc(-c2cc3cccc(OC)c3oc2=O)nc1-c1cc(C)ccc1C	i	i	nt	nt	nt	nt	nt	nt	nt	nt
O=C1C=CC2(C=C1)O[C@H](Cc1ccccc1)[C@@H](Cc1ccccc1)O2	i	4.5µM	?	nt	nt	3µM	3.3µM	6.5µM	1µM	?
